Measured values reported in PubChem BioAssay AID701 (PCMD, 2007).
Hit rate of the full screen: of about 33,000 compounds, about 70 (0.2%) were called active. No stated cut-off is given here; in the data, active means inhibition above about 30%; inactive means the rest. A selection follows.

target: Coagulation factor XII (Homo sapiens) (UniProt P00748); assay: human FXIIa protease inhibitors, primary screen, biochemical, single well (AID 701); conditions: purified human FXIIa, AMC substrate fluorescence, 2 h; at 10 µM; hits give high values;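 further: 0% = enzyme with vehicle only and 100% = no enzyme blank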
Sequence (P00748 20-372 limits assumed): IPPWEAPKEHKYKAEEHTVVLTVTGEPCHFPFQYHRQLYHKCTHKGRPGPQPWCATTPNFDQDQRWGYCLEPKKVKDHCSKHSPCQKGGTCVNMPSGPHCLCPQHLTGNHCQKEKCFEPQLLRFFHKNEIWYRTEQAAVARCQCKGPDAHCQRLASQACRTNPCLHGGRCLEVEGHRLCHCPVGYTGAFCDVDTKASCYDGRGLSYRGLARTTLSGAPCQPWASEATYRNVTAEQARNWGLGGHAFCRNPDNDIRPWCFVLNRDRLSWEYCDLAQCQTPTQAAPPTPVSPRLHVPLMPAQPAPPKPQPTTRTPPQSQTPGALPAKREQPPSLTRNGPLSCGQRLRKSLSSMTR
Sequence (P00748 373-615 limits assumed): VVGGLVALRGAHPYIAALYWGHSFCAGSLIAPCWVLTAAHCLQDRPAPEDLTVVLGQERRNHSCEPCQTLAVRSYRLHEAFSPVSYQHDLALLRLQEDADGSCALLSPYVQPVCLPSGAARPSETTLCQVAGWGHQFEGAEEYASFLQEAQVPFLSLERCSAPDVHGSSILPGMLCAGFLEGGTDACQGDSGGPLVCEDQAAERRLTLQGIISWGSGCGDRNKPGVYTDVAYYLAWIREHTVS

inhibition, inactive:
COc1cc2c(cc1OC)C(C(=O)NCc1ccco1)C1c3ccccc3CCN1C2=O (configuration not stated) 7.77%, COCCN(C(=O)c1ccco1)c1nnc(-c2ccc(OC)cc2)s1 7.18%, CCCCN1C(=O)CC(N2CCOCC2)C1=O (configuration not stated) 4.3%, Cc1cccc(NC(=O)Cn2cc(C(=O)c3ccco3)c3ccccc32)c1 -10.1%, Cc1ccc(N(CC(=O)Nc2cc(C)cc(C)c2)S(=O)(=O)c2cccc3nonc23)cc1 17.2%, COc1ccc(-c2cc3nc(C)c(CCC(=O)NC(C)CCc4ccco4)c(C)n3n2)c(OC)c1 (configuration not stated) -1.94%, CC1=C(C(N)=O)C(c2sccc2C)n2nnnc2N1 (configuration not stated) 3.63%, CCOC(=O)c1nnn(-c2nonc2-n2cccc2)c1CN1CCC(C(=O)OCC)CC1 0.91%, O=C(CC1(O)C(=O)N(CN2CCOCC2)c2ccccc21)c1ccccc1 (configuration not stated) -13.4%, CCOCCCNC(=O)C(NC(=O)c1ccc(=O)[nH]c1)c1ccc(C)cc1 (configuration not stated) -13.5%, CC(O)CN(Cc1ccc(Cl)cc1)CC(C)O (configuration not stated) 4.36%, COc1ccc(N(CC(=O)NC2CCCCC2)S(=O)(=O)c2c(C)[nH]c(=O)[nH]c2=O)cc1 6%, CC(=O)N1CCCc2cc(S(=O)(=O)CCC(=O)N3CCN(c4ccccc4)CC3)ccc21 -16.3%, O=C1CSC(c2cccc(F)c2)N1c1ccc(O)cc1 (configuration not stated) 20.5%, CC(=O)c1c(C)[nH]c(C(=O)NCc2ccc(C)cc2)c1C 5.44%, Cn1c(=O)n(CCc2ccccc2)c(=O)c2c1nc1n2CCCN1c1ccccc1 -0.18%, O=C1CSC(c2ccc(Cl)cc2)N1 (configuration not stated) -6.79%, OC(COc1cccc(OCC(O)CN2CCCC2)c1)CN1CCCC1 (configuration not stated) 1.91%, COc1cccc(NC(=O)Cc2ccc(C)cc2)c1 3.98%, COc1cc(CC(=O)NCc2cccs2)cc(OC)c1OC 12%, Brc1ccc(Nc2c3c(nc4ncnn24)CCC3)cc1 -0.85%, CCN1CCN(C(c2cccnc2)c2cc(Cl)c3cccnc3c2O)CC1 (configuration not stated) 11.8%, O=S(=O)(NCCNS(=O)(=O)c1ccccc1)c1ccccc1 15.1%, CCC(=O)NC(Nc1cc(C)ccn1)(C(F)(F)F)C(F)(F)F 5.79%, CCCNC(=O)c1ccccc1NC(=O)CSCc1ccc(OC)cc1 0.92%, CCCNC(=O)CN(Cc1ccccc1F)S(=O)(=O)c1ccc(C)cc1 16.6%, CC(=O)Nc1ccc(S(=O)(=O)N2CCSCC2)cc1 3.77%, Cc1cc(SCC(=O)c2ccccc2)nc(SCC(=O)c2ccccc2)n1 -15.6%, Cc1ccc(CCN2CC(C(=O)O)CC2=O)cc1 (configuration not stated) 9.91%, O=C(NCCc1ccccc1)c1ccc(OCCOc2ccccc2)cc1 5.87%, CCOC(=O)c1[nH]cnc1C(=O)NC1CCCCC1 1.72%, COCCn1c(SCc2nc3cc(OC)c(OC)cc3c(=O)[nH]2)nnc1-c1ccncc1 3.73%, Cn1nnnc1SCC(=O)Nc1ccccc1C(=O)NC1CC1 -1.23%, O=S(=O)(N1CCCCC1)N1CCNCC1 4.16%, Cc1cc(C(=O)OC(C)C(=O)Nc2cccc(S(=O)(=O)N3CCOCC3)c2)c(C)o1 (configuration not stated) 8.04%, CCn1c(SCC(=O)Nc2ccc(OC)c(OC)c2)nnc1-c1c[nH]c2ccccc12 5.25%, COc1cc(OC)cc(-c2cc3nc(C4CCN(C(=O)OC(C)(C)C)CC4)cc(=O)n3[nH]2)c1 -5.3%, COc1ccc(C2=NOC3(CC(=O)N(c4ccc(Cl)cc4)C3=O)C2)c(OC)c1 (configuration not stated) -13.9%, Cc1cccc(-n2ncc3c(N4CCc5ccccc54)ncnc32)c1 4.16%, Cn1ccs/c1=N\S(=O)(=O)c1ccc(C(C)(C)C)cc1 6.13%, CC(CN1CCOCC1)c1ccccc1 (configuration not stated) 7.84%, CCn1c(=O)c(=O)n(CC)c2cc(S(=O)(=O)N3CCc4ccccc43)ccc21 8.33%, COc1ccc(OCCCON2C(=O)c3ccccc3C2=O)cc1 3.44%, Cc1ccc(OCC(=O)N/N=C\c2ccco2)c(C)c1 5.38%, CCOCCOC(=O)C1=C(C)N(C)C(=O)NC1c1ccccc1F (configuration not stated) 2.69%, O=C(NCc1ccccc1)C1CCCN(S(=O)(=O)c2cccs2)C1 (configuration not stated) 3.39%, O=C(Nc1cc(-c2nn(CC(=O)N3CCCCC3)c(=O)c3ccccc23)ccc1N1CCOCC1)c1ccc(Cl)cc1 -11%, CC1CCCCC1NC(=O)C1CCCN1S(=O)(=O)c1cccc2nsnc12 (configuration not stated) 10.7%, CC1CC(C)CN(C(=O)CSc2nnc(CSc3ncccn3)n2C)C1 (configuration not stated) 1.36%, CCn1c(C)nc2cc(C(=O)NNS(=O)(=O)c3ccc(C)cc3C)ccc21 5.64%, COc1ccc(-n2c(C)csc2=S)cc1 1.97%, CCCCCN1CC(O)=C(c2ccccc2)C1=N -12.2%, O=C(Nc1cc2ccccc2oc1=O)C1CCCCC1 6%, Cc1nnc(SCC(=O)N2CCc3ccccc3C2)s1 -10.1%, Cc1ccc(CNC(=O)CCNS(=O)(=O)c2cccc3nonc23)cc1 7.33%, Cc1ccc(-n2c(CNc3ccc(F)cc3)nnc2SCC(=O)N2CCOCC2)cc1 0.69%, CCOC(=O)c1c(NC(C)=O)sc2c(O)c(Br)ccc12 5.45%, CCOC(=O)CN(Cc1ccc(OC)c(OC)c1)S(=O)(=O)c1ccc(OC)cc1 8.43%, CS(=O)(=O)N(CC(=O)N1CCN(Cc2ccccc2)CC1)c1ccc2c(c1)OCCO2 21.1%, COc1ccc(C2C(C#N)=C(/N=C/N3CCOCC3)OC3=C2C(=O)CC(C)(C)C3)cc1OC (configuration not stated) 8.48%, COC(=O)CSc1snnc1-c1ccc(Cl)c(Cl)c1 5.67%, Cc1nnc(OCC(=O)NCCC2=CCCCC2)c2ccccc12 11.9%, COC(=O)C(C)n1cnc2c(nnn2-c2cccc(Cl)c2)c1=O (configuration not stated) 4.25%, C=CCNC(=O)C12CC3CC(C1)CC(C(=O)NCC=C)(C3)C2 5.41%, O=C(CNS(=O)(=O)c1ccc(Br)s1)N1CCN(C(=O)c2ccco2)CC1 5.22%, O=c1onc(-c2cccs2)n1Cc1ccccc1 2.91%, CC(=O)C1=C(C)NC(=O)NC1c1cc(Br)ccc1OCC#N (configuration not stated) 6%, CC/C(O)=N\S(=O)(=O)c1ccc(N=NN(C)C)cc1 12.3%, O=C(c1cccc(N2CCCC2=O)c1)N1CCOCC1 8.03%, O=C(NCCCN1CCCCC1)c1ccc2c(c1)NC(=O)C(N1CCOCC1)S2 (configuration not stated) 2.66%, COc1ccccc1CNS(=O)(=O)c1ccc(C)cc1 -2.17%, Nn1c(SCC(=O)NC2CCCC2)nnc1-c1ccccc1F 2.89%, CC(=O)c1cccc(NC(=O)N2CCCC2C(=O)NCCc2ccccc2)c1 (configuration not stated) 6.02%, CC(=O)c1cccc(NC(=O)C2CCCN2S(=O)(=O)c2cccc3nsnc23)c1 (configuration not stated) -30.9%, COc1ccc(C(=O)NNC(=O)c2cnccn2)cc1[N+](=O)[O-] 6.61%, CSc1ccccc1NC(=O)c1cc(C2CC2)on1 5.73%, Cc1cc(C(=O)Nc2c(C)nn(Cc3ccccc3)c2C)on1 3.84%, Cc1nnc(NCCO)c2ccccc12 -0.65%, O=C(NC1CCCCC1)c1ccc(CNc2c(N3CCOCC3)c(=O)c2=O)cc1 9.25%, CCS(=O)(=O)c1ccc2oc(SCC(=O)N3c4ccccc4CC3C)nc2c1 (configuration not stated) 11.8%, CC(NC(=O)C1CCC(CNc2c(N3CCOCC3)c(=O)c2=O)CC1)c1ccccc1 (configuration not stated) 4.59%, Cc1ccc(OC(=O)c2ccccc2C(=O)OCC(F)(F)C(F)F)cc1 5.93%, Cc1ccc(CS(=O)(=O)CCC(=O)NC2CC2)cc1 3.34%, O=C(OCC(=O)N1CCN(C(=O)c2ccco2)CC1)c1ccccc1Cc1ccccc1 3.88%, CC(C)CCNC(=O)CC1C(=O)N(Cc2ccccc2)C(C)c2nc3ccccc3n21 (configuration not stated) 5.26%, CCCCCOC(=O)c1ccc(N2C(=O)C3C4C=CC(C4)C3C2=O)cc1 (configuration not stated) -10.2%, O=C(N1CCOCC1)N(Cc1ccccc1)c1ccccn1 1.36%, COC(=O)c1cc(OC)ccc1-c1ccc(OC)cc1 4.36%, COCCCNC(=O)CN1CCN(Cc2ccccc2Cl)C1=O 13.3%, COCCNC(=O)COc1ccc(C)c(C)c1 5.6%, COC(=O)C1C(=O)NCC1c1ccc(C)cc1 (configuration not stated) 4.77%, COc1ccc(C(=O)Nc2ccc(CN3CCOCC3)cc2)cc1 -0.34%, COC(=O)c1ccccc1Sc1c(/C=N/OCc2ccc(Cl)cc2)c(C(F)(F)F)nn1C 5.69%, CCSc1nc(-c2ccc(OC)cc2)cc(-c2ccc(OC)cc2)c1C#N 12.5%, COC(=O)[C@@H](NC(=O)Nc1cc(Cl)ccc1C)C(C)C -0.53%, O=C(OCC#CCSc1nnc(-c2ccncc2)o1)c1sc2ccccc2c1Cl -11.2%, O=C(Cc1c(O)c2ccccc2[nH]c1=O)NCc1ccccc1 -1.57%
